# Screens from PubChem.
# This is a sample that favours compounds with a hit; in the whole collection about 21% have one here.
# Pf growth 96h: P. falciparum growth inhibition at 96 hour, primary screen for plastid delayed-death inhibitors | P. falciparum luciferase reporter growth, 96 h | Potency, µM (titrated, usually from 28.7 µM), usual class: inhibitors | hit rate 6.9% among 320,000 | AID 504834
#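 Cell-based qHTS: luciferase-tagged P. falciparum in erythrocytes (2% hematocrit, 0.05% parasitemia final) incubated with compounds for 96 hours, 37 C, 5% CO2; luciferase detection reagent then added and luminescence measured.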
# Shiga inhibitor: Shiga toxin inhibition | Vero cells, Shiga toxin protein synthesis inhibition reporter | inhibition, % at 38.7 µM | hit rate 9.2% among 290,000 | AID 2315; in the data active means inhibition mostly above about 28%, no sharp cut-off; inactive means mostly below about 43%
# Pf growth 48h: P. falciparum growth inhibition at 48 hours (one generation); Potency, µM (series often up to 28.7 µM), most hits filed as inhibitors; hit rate 5.9% among 310,000; P. falciparum luciferase growth in erythrocytes, 48 h
#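 Compounds are pin-transferred into medium, infected erythrocytes (2% hematocrit, 0.1% parasitemia final) are added, and plates sit one parasite generation at 37 C in 5% CO2. Detection reagent is then added and luminescence measured.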
# CHX counter: affects cycloheximide protein synthesis inhibition readout, counter-screen; cell reporter, cycloheximide protein synthesis inhibition counterscreen; AID 2314; max response, %; hit rate 12% among 300,000; in the data active means max response mostly above about 13%, no sharp cut-off; inactive means mostly below about 14%; further: read at 38.3 µM for the half of the compounds with a filed dose
# A number is an active result; – = inactive; ? = inconclusive; · = no result shown; + = active, no number; [ ] = another dose, or the depositor's remark. Unless noted, the call rests on the fitted dose curve; in most records, active means well fitted inhibition curve with a large enough effect; inconclusive means small, poorly fitted or top-dose-only effect, or another doubt; inactive means no such curve, though single readings can be large or run the other way.
SMILES,Pf growth 96h,Shiga inhibitor,Pf growth 48h,CHX counter
Cc1ccc(C)c(S(=O)(=O)N2CCN(C(=O)Cn3c(=O)cnc4ccccc43)CC2)c1,–,·,?,·
COc1cc(/C=C2\N=C(c3ccccc3)OC2=O)ccc1OC(C)=O,?,–,–,7.5
Cc1ccccc1NC(=O)CSc1n[nH]c(-c2ccccn2)n1,–,–,?,–
Cc1ccc(-n2ncc3c(N4CCCC(C)C4)ncnc32)c(C)c1 (stereo unspecified),–,83,–,65
CC(NC(=O)CSc1nc2ccccc2n1C)c1ccccc1 (stereo unspecified),–,–,–,–
CCCN(CC(=O)Nc1cc(Cl)ccc1Cl)C(=O)/C=C/c1ccco1,?,126,?,55
c1ccc(CSCc2cn3ccccc3n2)cc1,–,112.3,–,46.9
Cn1cnnc1SCC(=O)Nc1ccc2nc(SCc3cccc4ccccc34)sc2c1,?,–,·,–
CCC(=O)N1CCN(c2ccc(Cl)cc2NC(=O)c2cccc([N+](=O)[O-])c2)CC1,?,–,–[5.75 µM],–
COC(=O)C1=C(CN2CCCc3ccccc32)NC(=O)NC1c1ccc(F)cc1 (stereo unspecified),–,101.4,–,–
CCC(C)NS(=O)(=O)c1cc2c3c(c1)CCC(=O)N3CCC2 (stereo unspecified),–,–,–,–
COc1ccc(/C=C2/CCOC2=O)cc1,–,–,–,18
Cc1nc(C(F)(F)F)ccc1C(=O)NCC(O)c1ccccc1 (stereo unspecified),–,70.7,–,45.4
O=C(Cc1nc(-c2ccc([N+](=O)[O-])cc2)cs1)Nc1ccccc1,–,–,–,–
O=[N+]([O-])c1ccc(/C=C/c2nc3ccc([N+](=O)[O-])cc3[nH]2)cc1,–,91.3,4.15µM,33.2
C=CCc1ccc(O)c(-c2ccc(O)c(CC=C)c2)c1,8.3µM,–,?,–
CN1CCN(c2ccc(NC(=O)c3ccccc3Br)cc2)CC1,–,+,–,18
COc1cccc(CNc2cc(C)ccn2)c1O,?,51,–,39
Cc1ccc(C(=O)NCC(=O)N2CCc3ccccc3C2)cc1C,–,–,–,–
N#Cc1ccc(CN2CCN(C(=O)c3ccc(S(=O)(=O)NCc4ccco4)cc3)CC2)cc1,3.7µM,·,?,·
CC(C)(C)CC(=O)O/N=C(\N)c1ccccn1,13.1µM,–,–,40.1
Cc1cccc(NC(=O)c2ccc(S(=O)(=O)N3CC(C)OC(C)C3)cc2)n1 (stereo unspecified),–,·,–,·
CC(=O)c1ccc(OC(=O)c2ccc(-n3nc(C)cc3C)cc2)cc1,–,–,–,–
CCOC(=O)c1c(NC(=O)CSc2nnnn2C)sc(C)c1-c1ccc(C)cc1,2.3µM,–,8.3µM,16
Cc1cc(Oc2ccc(-c3ccccc3)cc2)nc(N2CCOCC2)n1,?,–,?,–
SMILES,Pf growth 96h,Shiga inhibitor,Pf growth 48h,CHX counter
CCCOC(=O)c1ccc(NC(=O)/C=C/c2cccs2)cc1,–,73,?,33
COc1ccccc1NC(=O)CC1S/C(=N/N=C(\C)C2CCCCC2)NC1=O (stereo unspecified),–,–,?,–
COc1ccc(-c2cc(-c3cccs3)nc(OC)c2C#N)cc1OC,–,–,?,–
O=C(COC(=O)Cc1ccccc1[N+](=O)[O-])NNC(=O)c1ccc([N+](=O)[O-])cc1,–,·,–,·
COc1ccccc1C(=O)N/C(=C\c1cn(C)c2ccccc12)C(=O)N1CCCC1,?,–,?,–
COc1ccc(-n2c(SCC(=O)NC3CC3)nc3ccccc3c2=O)cc1OC,–,·,–,·
N/C(=N\OC(=O)C1CCCCC1)c1ccc(Cl)cc1,?,–,–,28.4
CC(Sc1nc2ccccc2s1)C(=O)c1c(N)n(C)c(=O)n(C)c1=O (stereo unspecified),?,–,–,–
Cc1ccc(-n2nc3ccc(NC(=O)c4ccc5c(c4)OCO5)cc3n2)cc1,–,–,–,–
CC(C)S(=O)(=O)CC(=O)c1ccc(Cl)cc1,–,–,–,–
Cc1c(NC(=O)c2ccc(-c3ccccc3)cc2)cccc1C(=O)O,–,65.9,–,35.1
CCOC(=O)c1[nH]cnc1C(=O)Nc1cccc(Cl)c1,?,–,–,–
CCCCn1c(N)c(C(=S)NC(=O)CC(C)(C)C)c(=O)n(C)c1=O,–,–,–,–
COC(=O)C(C)SC1=N/C(=C/c2ccc(-n3cncn3)cc2)C(=O)N1 (stereo unspecified),–,–,–,–
Cc1ccc(S(=O)(=O)c2nc(-c3ccco3)oc2SC(C)C)cc1,?,–,?,–
